PubChem BioAssay (NCATS)
Values joined by “and” are separate entries in the source; they are usually repeats but may differ in a detail not shown here. Identical values can stand only once. Inconclusive results are not listed. Entries that show only a call come without a potency. Active and inactive are the calls of the source. Unless noted, calls follow the shape of the full dose curve.

What was measured:
[1] = target: Peroxisome proliferator-activated receptor gamma (Homo sapiens) (UniProt P37231); assay: qHTS assay for small molecule agonists of peroxisome proliferator-activated receptor gamma signaling (AID 588536; active = well fitted curve in the direction sought with a large enough effect in the signal ratio, with a control signal flat, not every such curve was filed as active; the % refers to the signal ratio)
Chain of Peroxisome proliferator-activated receptor gamma (Homo sapiens) (P37231 whole entry, looked up): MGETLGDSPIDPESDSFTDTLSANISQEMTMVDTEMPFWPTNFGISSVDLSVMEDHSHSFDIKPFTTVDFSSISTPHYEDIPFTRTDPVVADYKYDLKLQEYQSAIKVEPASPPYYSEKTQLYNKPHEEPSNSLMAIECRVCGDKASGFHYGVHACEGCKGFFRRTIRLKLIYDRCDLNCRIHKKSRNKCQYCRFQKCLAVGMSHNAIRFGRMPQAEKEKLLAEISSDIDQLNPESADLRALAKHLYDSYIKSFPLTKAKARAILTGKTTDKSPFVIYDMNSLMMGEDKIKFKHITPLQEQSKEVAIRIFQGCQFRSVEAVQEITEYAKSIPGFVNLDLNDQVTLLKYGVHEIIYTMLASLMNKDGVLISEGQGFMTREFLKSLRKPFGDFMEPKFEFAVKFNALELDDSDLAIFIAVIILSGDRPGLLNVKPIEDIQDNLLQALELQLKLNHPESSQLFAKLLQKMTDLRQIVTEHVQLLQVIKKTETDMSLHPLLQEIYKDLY
Method in brief: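 Ratiometric blue/green fluorescence (405 nm excitation; 460 and 530 nm emission) from CCF4-loaded HEK293 reporter cells serves as signal. Exposure to test compounds lasts 16 h at 37 C in medium containing 1% charcoal/dextran-treated serum.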

[2] = target: Peroxisome proliferator-activated receptor gamma (Homo sapiens) (UniProt P37231); assay: qHTS assay for small molecule antagonists of peroxisome proliferator-activated receptor gamma signaling (AID 588537; active = well fitted inhibition curve with a large enough effect in the signal ratio, with a control signal flat, not every such curve was filed as active; the % refers to the signal ratio;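 also: reporter cells co-stimulated with 50 nM rosiglitazone agonist during compound treatment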)
Method in brief: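 Step one: plate 3000 HEK293 UAS-bla cells per well in medium with 1% stripped serum and hold 6-6.5 h at 37 C. Step two: add compound and 50 nM agonist for 16 h. Step three: CCF4 loading, fluorescence read.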

[3] = qHTS assay for small molecule agonists of retinoid X receptor alpha signaling (AID 588544); conditions: HEK293T RXRa-UAS-bla, beta-lactamase reporter, 18 h; 530 nm emission
[4] = target: Retinoic acid receptor RXR-alpha (Homo sapiens) (UniProt P19793); assay: as above
Chain of Retinoic acid receptor RXR-alpha (Homo sapiens) (P19793 whole entry, looked up): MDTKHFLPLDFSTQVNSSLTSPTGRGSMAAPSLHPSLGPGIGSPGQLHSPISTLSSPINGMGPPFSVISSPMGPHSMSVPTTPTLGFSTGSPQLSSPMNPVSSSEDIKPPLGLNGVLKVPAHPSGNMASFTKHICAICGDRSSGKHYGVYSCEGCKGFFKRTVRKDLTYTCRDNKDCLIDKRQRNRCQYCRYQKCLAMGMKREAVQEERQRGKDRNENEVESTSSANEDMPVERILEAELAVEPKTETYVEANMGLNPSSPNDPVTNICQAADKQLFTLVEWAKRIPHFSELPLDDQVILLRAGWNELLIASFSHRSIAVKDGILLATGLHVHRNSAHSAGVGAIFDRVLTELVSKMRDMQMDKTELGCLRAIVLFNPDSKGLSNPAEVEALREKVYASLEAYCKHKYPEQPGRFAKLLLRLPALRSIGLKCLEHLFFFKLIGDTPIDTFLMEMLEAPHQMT

[5] = qHTS assay for small molecule antagonists of retinoid X receptor alpha signaling (AID 588546; active = well fitted inhibition curve with a large enough effect in the signal ratio, with a control signal flat, not every such curve was filed as active; the % refers to the signal ratio;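 also: cells stimulated with 9-cis-retinoic acid as agonist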); conditions: HEK293T RXRa-UAS-bla, beta-lactamase ratio, antagonist mode; measured here: W530 green channel, cytotoxicity proxy
Method in brief: (§1)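 Beta-lactamase reporter inhibition, read as CCF4 fluorescence ratio (ex 405, em 460/530 nm) after 2 h at RT. HEK293T UAS-bla cells, 2500/well, were stimulated with 9-cis-RA at 500 or 100 nM final alongside test compound for 18 h at 37 C.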

[6] = target: Retinoic acid receptor RXR-alpha (Homo sapiens) (UniProt P19793); assay: as above; conditions: HEK293T RXRa-UAS-bla, beta-lactamase ratio, antagonist mode
Method in brief: as §1

[7] = Cell Viability - BJ (AID 421); conditions: BJ fibroblast viability, qHTS;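 also: potency is read from the fitted curve at half-maximal effect; cells exposed to compound for 40 hours at 37 °C before readout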
Method in brief: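 Cytotoxicity as drop in intracellular ATP (CellTiter-Glo, 20 min RT) after 40 hr compound exposure of BJ fibroblasts at 37 °C. Titrations scaled between DMSO and 100 uM tamoxifen, Hill-fitted for AC50.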

[8] = Cell Viability - HepG2 (AID 433); conditions: qHTS;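 also: potency is read from the fitted curve at half-maximal effect; potency for ATP loss meaning cytotoxicity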
Method in brief: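 In this qHTS format, a 40 h, 37 °C compound incubation of HepG2 cells in complete medium precedes a 20 min CellTiter-Glo step at room temperature. Tamoxifen and doxorubicin serve as positive controls; Hill-equation fits yield AC50.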

[9] = Cell Viability - MRC5 (AID 434); conditions: MRC5 lung fibroblast viability, qHTS;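 also: potency is read from the fitted curve at half-maximal effect; potency reflects cytotoxicity seen as loss of intracellular ATP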
Method in brief: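 MRC5 normal human lung fibroblasts, 1500 cells/well, exposed to compound for 40 hr at 37 C. Cellular ATP was read by CellTiter-Glo luminescence; data normalized to DMSO and 100 uM tamoxifen, with AC50 from Hill fits.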

[10] = Cell Viability - N2a (AID 540; active = well fitted curve in the direction sought with a large enough effect; an effect the other way counts as inactive or inconclusive; also: nearly all actives have a fitted effect of over 45% in size); conditions: N2a mouse neuroblastoma cell viability; at 92.2 µM (top of the series)
Method in brief: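 Mouse neuroblastoma N2a cells (1500/well) were preincubated 5 hr at 37 °C, then exposed to compounds for 40 hr at 37 °C in complete medium. Viability was read as intracellular ATP by CellTiter-Glo luminescence; AC50 from Hill fits.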

[11] = Cell Viability - NIH 3T3 (AID 541; active = well fitted curve in the direction sought with a large enough effect; an effect the other way counts as inactive or inconclusive; also: nearly all actives have a fitted effect of over 25% in size); conditions: NIH 3T3 cell viability, qHTS; at 92.2 µM (top of the series)
Method in brief: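 NIH 3T3 mouse embryo fibroblasts (1000 cells/well) were plated in complete medium and treated with compound for 40 hr at 37 °C. Viability was read as intracellular ATP by CellTiter-Glo luminescence; AC50 values came from Hill-equation fits of concentration-response data.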

[12] = Cell Viability - HUV-EC-C (AID 542; active = well fitted curve in the direction sought with a large enough effect; an effect the other way counts as inactive or inconclusive; also: nearly all actives have a fitted effect of over 35% in size)
Method in brief: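 HUV-EC-C normal human vascular endothelial cells, 1000 cells/well, pre-incubated 5 hr at 37 °C, then exposed to compounds for 40 hr at 37 °C in complete medium. Viability measured as intracellular ATP by CellTiter-Glo luminescence; AC50 from Hill fits.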

[13] = Cell Viability - Renal Proximal Tubule (AID 545; active = well fitted curve in the direction sought with a large enough effect; an effect the other way counts as inactive or inconclusive; also: nearly all actives have a fitted effect of over 40% in size)
Method in brief: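 In this qHTS format, normal rat kidney-derived proximal tubule cells in complete culture medium receive compound titrations, then sit 40 hours at 37 °C before luciferase-based ATP quantitation; potency is reported as AC50 from concentration-response curves.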

[14] = Cell Viability - Mesenchymal (AID 546; active = well fitted curve in the direction sought with a large enough effect; an effect the other way counts as inactive or inconclusive;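 also: cells exposed to compound for 40 hours before reading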)
Method in brief: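 Human kidney mesenchymal cells from normal renal glomeruli, 1000 cells/well, rested 5 hr at 37 °C, then treated 40 hr at 37 °C in complete medium. Cellular ATP read by CellTiter-Glo luminescence; AC50 from Hill-equation fits.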

[15] = target: Androgen receptor (Homo sapiens) (UniProt P10275); assay: qHTS assay for small molecule agonists of androgen receptor signaling (AID 588515; active = well fitted curve in the direction sought with a large enough effect in the signal ratio, with a control signal flat; the % refers to the signal ratio); conditions: AR-UAS-bla HEK293, beta-lactamase ratio, agonist 16 h; stronger effect = higher value
Chain of Androgen receptor (Homo sapiens) (P10275 whole entry, looked up): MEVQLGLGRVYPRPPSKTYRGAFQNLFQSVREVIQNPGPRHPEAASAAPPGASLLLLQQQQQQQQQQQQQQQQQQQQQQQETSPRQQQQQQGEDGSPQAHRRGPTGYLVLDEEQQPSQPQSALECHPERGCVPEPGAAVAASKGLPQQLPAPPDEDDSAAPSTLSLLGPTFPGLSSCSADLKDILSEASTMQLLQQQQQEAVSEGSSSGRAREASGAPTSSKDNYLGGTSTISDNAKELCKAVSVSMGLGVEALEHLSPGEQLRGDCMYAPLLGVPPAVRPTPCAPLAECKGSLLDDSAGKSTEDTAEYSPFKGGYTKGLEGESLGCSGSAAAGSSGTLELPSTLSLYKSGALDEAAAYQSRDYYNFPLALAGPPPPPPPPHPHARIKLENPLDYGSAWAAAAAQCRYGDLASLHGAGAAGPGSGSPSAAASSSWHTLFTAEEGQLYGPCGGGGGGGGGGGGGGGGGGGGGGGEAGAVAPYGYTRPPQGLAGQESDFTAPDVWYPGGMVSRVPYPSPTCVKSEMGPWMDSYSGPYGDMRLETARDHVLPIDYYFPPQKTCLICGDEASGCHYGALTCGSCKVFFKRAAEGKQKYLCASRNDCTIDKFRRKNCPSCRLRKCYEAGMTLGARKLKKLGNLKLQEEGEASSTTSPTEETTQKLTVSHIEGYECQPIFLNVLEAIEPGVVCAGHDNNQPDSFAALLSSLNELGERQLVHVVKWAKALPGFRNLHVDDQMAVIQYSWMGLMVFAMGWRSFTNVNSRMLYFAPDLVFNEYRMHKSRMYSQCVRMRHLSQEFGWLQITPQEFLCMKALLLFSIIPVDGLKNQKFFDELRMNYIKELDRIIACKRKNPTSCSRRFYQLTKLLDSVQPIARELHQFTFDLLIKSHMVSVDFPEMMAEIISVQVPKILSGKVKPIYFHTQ
Method in brief: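 EC50 and efficacy came from Hill fits of titrations (up to 92 uM) normalized to 30 nM R1881 as 100% and DMSO as 0%. Compound exposure was 16 h at 37 C on AR-UAS-bla HEK293 cells, with a 405/460/530 nm CCF4 fluorescence read.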

[16] = target: Androgen receptor (Homo sapiens) (UniProt P10275); assay: qHTS assay for small molecule antagonists of androgen receptor signaling (AID 588516; active = well fitted curve in the direction sought with a large enough effect in the signal ratio, with a control signal flat, not every such curve was filed as active; the % refers to the signal ratio)
Method in brief: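 Compounds tested in titration against 10 nM R1881 in AR-responsive bla reporter HEK 293 cells; CCF4 fluorescence (460/530 nm) after 16 h exposure gave IC50 and efficacy.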

[17] = target: Peroxisome proliferator-activated receptor delta (Homo sapiens) (UniProt Q03181); assay: qHTS assay for small molecule agonists of peroxisome proliferator-activated receptor delta signaling (AID 588534)
Chain of Peroxisome proliferator-activated receptor delta (Homo sapiens) (Q03181 whole entry, looked up): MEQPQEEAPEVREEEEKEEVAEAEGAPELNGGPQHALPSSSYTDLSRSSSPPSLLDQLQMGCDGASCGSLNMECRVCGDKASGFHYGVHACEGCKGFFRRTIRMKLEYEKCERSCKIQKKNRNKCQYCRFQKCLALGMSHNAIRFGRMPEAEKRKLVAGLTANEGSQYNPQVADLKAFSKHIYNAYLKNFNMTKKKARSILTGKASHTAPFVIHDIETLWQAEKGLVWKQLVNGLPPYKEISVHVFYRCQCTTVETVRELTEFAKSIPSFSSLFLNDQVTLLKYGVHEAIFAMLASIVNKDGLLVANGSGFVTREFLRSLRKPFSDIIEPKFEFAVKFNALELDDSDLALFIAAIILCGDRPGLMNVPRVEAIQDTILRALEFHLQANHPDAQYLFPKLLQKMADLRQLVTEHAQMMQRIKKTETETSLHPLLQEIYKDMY
Method in brief: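 Cell-based beta-lactamase reporter assay run in agonist mode: cells seeded and incubated 5 hrs at 37 C, compounds added and incubated 18 hrs at 37 C. CCF4 dye fluorescence read after 2 hrs at RT; EC50 and efficacy from Hill fits.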

[18] = qHTS assay for small molecule antagonists of peroxisome proliferator-activated receptor delta signaling (AID 588535; active = well fitted inhibition curve with a large enough effect in the signal ratio, with a control signal flat, not every such curve was filed as active; the % refers to the signal ratio;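 as to max response: cells co-treated with a PPAR-delta agonist as stimulator during compound exposure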); conditions: HEK293T PPARd-UAS-bla, beta-lactamase FRET ratio, 18 h; 460 nm channel
Method in brief: (§2)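 Cells were seeded at 4000 per well in assay medium containing 2% charcoal/dextran FBS and held 5 hrs at 37 C. Compounds were then added for 18 hrs. CCF4 substrate was applied for 2 hrs at room temperature before fluorescence reading.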

[19] = target: Peroxisome proliferator-activated receptor delta (Homo sapiens) (UniProt Q03181); assay: as above
Method in brief: as §2

[20] = target: Thyroid hormone receptor beta (Homo sapiens) (UniProt P10828); assay: qHTS assay for small molecule agonists of thyroid hormone receptor beta signaling (AID 588545)
Chain of Thyroid hormone receptor beta (Homo sapiens) (P10828 whole entry, looked up): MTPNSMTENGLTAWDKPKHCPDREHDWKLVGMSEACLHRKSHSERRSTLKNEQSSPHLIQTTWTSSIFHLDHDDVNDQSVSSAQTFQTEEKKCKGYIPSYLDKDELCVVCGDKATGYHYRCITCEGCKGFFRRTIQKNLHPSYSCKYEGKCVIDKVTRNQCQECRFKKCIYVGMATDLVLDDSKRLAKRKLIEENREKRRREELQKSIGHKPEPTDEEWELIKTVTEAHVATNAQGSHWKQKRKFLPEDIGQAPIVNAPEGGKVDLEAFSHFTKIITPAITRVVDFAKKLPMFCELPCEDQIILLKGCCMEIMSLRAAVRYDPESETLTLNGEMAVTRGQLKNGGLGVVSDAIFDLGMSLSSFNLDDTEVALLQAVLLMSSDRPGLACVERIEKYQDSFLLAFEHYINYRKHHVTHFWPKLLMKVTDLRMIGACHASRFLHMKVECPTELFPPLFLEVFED
Method in brief: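 Stimulation of a TR-driven beta-lactamase reporter was quantified in GripTite HEK 293 cells. Compound series ran for 18 hrs; curves were normalized to T3 and DMSO controls and fitted to yield EC50.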

SMILES: Cc1ccc2cc3c(ccc4ccccc43)c3c2c1CC3
- outcome [1]: inactive
- Potency [2]: inactive
- max response [3]: 0.698%
- outcome [4]: inactive
- max response [5]: 24.7%
- max response [6]: -30.8% (inactive)

SMILES: CC(C)(c1ccc(OCC2CO2)cc1)c1ccc(OCC2CO2)cc1 (stereo not given)
- Potency [7]: > 92 µM (inactive)
- Potency [8]: > 92 µM (inactive)
- Potency [9]: > 92 µM (inactive)
- activity change, negative = cytotoxicity [10]: -4.11% (inactive)
- activity change, negative = cytotoxicity [11]: -5.07% (inactive)
- outcome [12]: inactive
- outcome [13]: inactive
- outcome [14]: inactive
- activation [15]: 11.4% (inactive) and -15.4% (inactive)
- outcome [16]: inactive
- Potency [17]: inactive
- max response [18]: 35.6%
- outcome [19]: inactive
- Potency [20]: inactive
